# Records with an inconclusive call do not appear. Where a call stands in place of a potency, no number is given. The source holds several records for some structures; these can differ, active in one and inactive in another. Values without a mark were called inactive. Active and inactive are the calls of the source. Calls follow the shape of the dose curve; as a rule, active = well fitted curve in the direction sought with a large enough effect; inconclusive = small, poorly fitted or top-dose-only effect, or another doubt; inactive = no such curve, though single readings can be large; an effect the other way counts as inactive or inconclusive.
# Assays:
# MKL-1 = test: qHTS assay to identify novel small-molecules to repurpose for Merkel cell carcinoma treatment (AID 1296009); details: MCC and control cell lines, CellTiter-Glo viability, 72 h; series mostly up to 46 µM; also: nearly all actives have a fitted effect of over 60% in size
# Method in brief: (§1)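 Dose-response viability screen; 72 hr exposure at 37 degree celsius; CellTiter-Glo added, 10 min room temperature, luminescence read; RLUs scaled between no-cell and DMSO wells.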
# MKL-2 = test: as above; details: MCC and control cell lines, CellTiter-Glo viability, 72 h; series mostly up to 46 µM
# Method in brief: as §1
# UISO = test: as above; details: MCC and control cell lines, CellTiter-Glo viability, 72 h; series mostly up to 46 µM
# Method in brief: as §1
# WaGa = test: as above; details: MCC and control cell lines, CellTiter-Glo viability, 72 h; series mostly up to 46 µM
# Method in brief: as §1
# C33A = test: Primary qHTS to identify gynecologic anti-cancer compounds using libraries of approved drugs and bioactive compounds (AID 1345084); details: Gynecologic cancer cell panel viability, ATPlite luminescence, 48 h; series mostly up to 57.5 µM; also: nearly all actives have a fitted effect of over 55% in size
# Method in brief: (§2)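 Cells, 1,000 per well, were allowed to settle for 16 h at 37 C before compound addition. Five concentrations were tested for 48 h, and viability was read by ATPlite luminescence after 15 min at room temperature.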
# CASKI = test: as above; details: Gynecologic cancer cell panel viability, ATPlite luminescence, 48 h; series mostly up to 57.5 µM
# Method in brief: as §2
# Es-2 = test: as above; details: Gynecologic cancer cell panel viability, ATPlite luminescence, 48 h; series mostly up to 57.5 µM
# Method in brief: as §2
# HeLa = test: as above; details: Gynecologic cancer cell panel viability, ATPlite luminescence, 48 h; series mostly up to 57.5 µM
# Method in brief: as §2
# Hek293T = test: as above; details: Gynecologic cancer cell panel viability, ATPlite luminescence, 48 h, control line for the selectivity index; series mostly up to 57.5 µM
# Method in brief: as §2
# JEG-3 = test: as above; details: Gynecologic cancer cell panel viability, ATPlite luminescence, 48 h; series mostly up to 57.5 µM
# Method in brief: as §2
# OV90 = test: as above; details: Gynecologic cancer cell panel viability, ATPlite luminescence, 48 h; series mostly up to 57.5 µM
# Method in brief: as §2
# PA-1 = test: as above; details: Gynecologic cancer cell panel viability, ATPlite luminescence, 48 h; series mostly up to 57.5 µM
# Method in brief: as §2
# SKOV3 = test: as above; details: Gynecologic cancer cell panel viability, ATPlite luminescence, 48 h; series mostly up to 57.5 µM
# Method in brief: as §2
# Tov-21-G = test: as above; details: Gynecologic cancer cell panel viability, ATPlite luminescence, 48 h; series mostly up to 57.5 µM
# Method in brief: as §2
# Tov112D = test: as above; details: Gynecologic cancer cell panel viability, ATPlite luminescence, 48 h; series mostly up to 57.5 µM
# Method in brief: as §2
# [1] = Drug repurposing screens with cells derived from glioblastoma tumor samples (AID 1345199); details: GBM patient neurospheres viability, ATP luminescence, 48 h; also: nearly all actives have a fitted effect of over 40% in size
# Method in brief: (§3)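 Primary testing used CD133+ neurospheres from four GBM patients, seven concentrations, 48 h exposure and ATP-based viability; confirmation added three slower-growing patient lines.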
# astro = test: as above; details: viability, ATP luminescence, 48 h; series mostly up to 45.9 µM
# Method in brief: as §3
# [2] = qHTS assay to identify inhibitors of the type 1 interferon - major histocompatibility complex class I in skeletal muscle: Counter screen cell viability and HiBit confirmation (AID 1347412); details: iHSKM muscle cells + IFN-b, HiBiT or CellTiter-Glo, 24 h; also: nearly all actives have a fitted effect of over 60% in size
# Method in brief: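 After 24 h with human IFN-beta (4 ng/ml) and compound titrations (top 46 uM final, 1:3, 12 points), HLA-B HiBit myoblasts were lysed for either Nano-Glo HiBiT luminescence or CellTiter Glo viability on paired plates.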
# CAOV3 = test: Primary qHTS to identify gynecologic anti-cancer compounds using libraries of approved drugs and bioactive compounds (AID 1345084); details: Gynecologic cancer cell panel viability, ATPlite luminescence, 48 h; series mostly up to 57.5 µM; also: nearly all actives have a fitted effect of over 55% in size
# Method in brief: as §2
# NIH3T3 = test: qHTS assay to identify novel small-molecules to repurpose for Merkel cell carcinoma treatment (AID 1296009); details: MCC and control cell lines, CellTiter-Glo viability, 72 h; at 44.8 µM (top of the series) unless noted; also: nearly all actives have a fitted effect of over 60% in size
# Method in brief: as §1
# [3] = at 45.9 µM (top of the series), tumour line B
# [4] = at 45.9 µM (top of the series), tumour line D
# [5] = at 46.1 µM (top of the series), tumour line C
# [6] = at 91.6 µM (top of the series), tumour line B
# Potency is read from the fitted curve at half-maximal effect.
structure (smiles),measurement,setting,value
O=C(CCN1CCN(CCO)CC1)N1c2ccccc2Sc2ccc(C(F)(F)F)cc21,Potency,MKL-1,inactive
same,Potency,MKL-2,inactive
same,Potency,UISO,inactive
same,Potency,WaGa,inactive
same,Potency,C33A,inactive
same,Potency,CASKI,inactive
same,Potency,Es-2,inactive
same,Potency,HeLa,inactive
same,Potency,Hek293T,inactive
same,Potency,JEG-3,inactive
same,Potency,OV90,inactive
same,Potency,PA-1,inactive
same,Potency,SKOV3,inactive
same,Potency,Tov-21-G,inactive
same,Potency,Tov112D,inactive
same,"activity, negative = cell killing",[1]; [3],-17.6%
same,Potency,[1]; tumour line A,11.2 µM (active)
same,Potency,astro,inactive
CN(C)c1ccc(C(=C2C=CC(=[N+](C)C)C=C2)c2ccccc2)cc1,Potency,MKL-1,0.0376 µM (active)
same,Potency,MKL-2,0.0133 µM (active)
same,Potency,UISO,0.0668 µM (active)
same,Potency,C33A,2 µM (active)
same,Potency,Es-2,1.78 µM (active)
same,Potency,HeLa,2.51 µM (active)
same,Potency,Hek293T,2.51 µM (active)
same,Potency,OV90,11.2 µM (active)
same,Potency,PA-1,1.26 µM (active)
same,Potency,SKOV3,1.12 µM (active)
same,Potency,Tov112D,2 µM (active)
same,Potency,[2]; HiBiT,1.98 µM (active)
same,Potency,[2]; Viability,3.94 µM (active)
Cc1c(C(=O)O)c(O)cc2c1C(=O)c1c(O)c([C@@H]3O[C@H](CO)[C@@H](O)[C@H](O)[C@H]3O)c(O)c(O)c1C2=O,Potency,MKL-1,inactive
same,Potency,MKL-2,inactive
same,Potency,UISO,inactive
same,Potency,WaGa,inactive
same,Potency,C33A,inactive
same,Potency,CASKI,inactive
same,Potency,Es-2,inactive
same,Potency,HeLa,inactive
same,Potency,Hek293T,inactive
same,Potency,JEG-3,inactive
same,Potency,PA-1,inactive
same,Potency,SKOV3,inactive
same,Potency,Tov-21-G,inactive
same,Potency,Tov112D,inactive
same,"activity, negative = cell killing",[1]; [3],-25.2%
same,"activity, negative = cell killing",[1]; [4],-27.3%
same,"activity, negative = cell killing",[1]; [5],21.4%
CCCCCCCCCCCCOCCO,Potency,MKL-1,inactive
same,Potency,MKL-2,inactive
same,Potency,UISO,inactive
same,Potency,WaGa,inactive
same,Potency,C33A,inactive
same,Potency,CASKI,inactive
same,Potency,Es-2,inactive
same,Potency,HeLa,inactive
same,Potency,Hek293T,inactive
same,Potency,JEG-3,inactive
same,Potency,OV90,inactive
same,Potency,PA-1,inactive
same,Potency,SKOV3,inactive
same,Potency,Tov-21-G,inactive
same,Potency,Tov112D,inactive
CN(C)c1ccc(N=NS(=O)(=O)O)cc1,Potency,MKL-1,5.12 µM (active)
same,Potency,MKL-2,6.44 µM (active)
same,Potency,WaGa,40.7 µM (active)
same,Potency,C33A,inactive
same,Potency,CASKI,inactive
same,Potency,Es-2,inactive
same,Potency,HeLa,inactive
same,Potency,Hek293T,inactive
same,Potency,Tov-21-G,inactive
same,"activity, negative = cell killing",[1]; [6],-16.9%
N=C1N=C(N)c2cc3ccccc3cc21,Potency,MKL-1,38.6 µM (active)
same,Potency,MKL-2,24.3 µM (active)
same,Potency,UISO,24.3 µM (active)
same,Potency,CASKI,31.6 µM (active)
same,Potency,Hek293T,39.8 µM (active)
same,Potency,PA-1,35.5 µM (active)
same,Potency,Tov-21-G,35.5 µM (active)
same,Potency,astro,39.8 µM (active)
COC(=O)C1=C(C)NC(C)=C(C(=O)OCC(C)C)C1c1ccccc1[N+](=O)[O-] (stereo not drawn),Potency,MKL-1,21.1 µM (active)
same,Potency,MKL-2,5.96 µM (active)
same,Potency,UISO,23.7 µM (active)
same,Potency,WaGa,21.1 µM (active)
same,Potency,C33A,inactive
same,Potency,CASKI,inactive
same,Potency,Es-2,inactive
same,Potency,HeLa,inactive
same,Potency,Hek293T,inactive
same,Potency,JEG-3,inactive
same,Potency,OV90,inactive
same,Potency,PA-1,inactive
same,Potency,Tov-21-G,inactive
same,Potency,Tov112D,inactive
same,"activity, negative = cell killing",[1]; [5],-13.4%
same,Potency,[1]; tumour line A,10 µM (active)
same,Potency,[1]; tumour line D,14.1 µM (active)
O=C(/C=C/c1ccccc1)NCCO,Potency,MKL-1,inactive
same,Potency,MKL-2,inactive
same,Potency,UISO,inactive
same,Potency,WaGa,inactive
same,Potency,C33A,inactive
same,Potency,CASKI,inactive
same,Potency,Es-2,inactive
same,Potency,HeLa,inactive
same,Potency,Hek293T,inactive
same,Potency,JEG-3,inactive
same,Potency,OV90,inactive
same,Potency,PA-1,inactive
same,Potency,SKOV3,inactive
same,Potency,Tov-21-G,inactive
same,Potency,Tov112D,inactive
same,"activity, negative = cell killing",[1]; [3],-16.2%
same,"activity, negative = cell killing",[1]; [4],-5.87%
same,"activity, negative = cell killing",[1]; [5],-18.2%
same,Potency,astro,inactive
c1ccc(CCNc2nc(-c3ccccc3)cs2)cc1,Potency,MKL-1,inactive
same,Potency,WaGa,inactive
same,Potency,C33A,inactive
same,Potency,CAOV3,inactive
same,Potency,CASKI,inactive
same,Potency,Es-2,inactive
same,Potency,HeLa,inactive
same,Potency,Hek293T,inactive
same,Potency,JEG-3,inactive
same,Potency,PA-1,inactive
same,Potency,SKOV3,inactive
same,Potency,Tov-21-G,inactive
same,Potency,Tov112D,inactive
same,"activity, negative = cell killing",[1]; [3],-22.5%
same,Potency,[1]; tumour line A,14.1 µM (active)
COC(=O)C1=C(C)NC(C)=C(C(=O)OCC(C)=O)C1c1ccccc1[N+](=O)[O-] (stereo not drawn),Potency,MKL-1,21.1 µM (active)
same,Potency,MKL-2,10.6 µM (active)
same,Potency,C33A,inactive
same,Potency,CASKI,inactive
same,Potency,Es-2,inactive
same,Potency,Hek293T,inactive
same,Potency,JEG-3,inactive
same,Potency,OV90,inactive
same,Potency,PA-1,inactive
same,Potency,SKOV3,inactive
same,Potency,Tov-21-G,inactive
same,Potency,Tov112D,inactive
CCCOC(=O)c1ccc(O)cc1,Potency,MKL-1,inactive
same,Potency,MKL-2,inactive
same,Potency,UISO,inactive
same,Potency,WaGa,inactive
same,Potency,C33A,inactive
same,Potency,CASKI,inactive
same,Potency,Es-2,inactive
same,Potency,HeLa,inactive
same,Potency,Hek293T,inactive
same,Potency,JEG-3,inactive
same,Potency,OV90,inactive
same,Potency,PA-1,inactive
same,Potency,SKOV3,inactive
same,Potency,Tov-21-G,inactive
same,Potency,Tov112D,inactive
same,"activity, negative = cell killing",[1]; [3],-2.89%
same,"activity, negative = cell killing",[1]; [4],-17.2%
same,"activity, negative = cell killing",[1]; [5],-7.69%
same,"activity, negative = cell killing",[1]; [6],-21%
same,"activity, negative = cell killing","[1]; at 91.6 µM (top of the series), tumour line D",-29.2%
same,"activity, negative = cell killing","[1]; at 99.2 µM (top of the series), tumour line C",-27.8%
same,Potency,[1]; tumour line A,35.5 µM (active)
same,Potency,astro,inactive
CC1(C)S[C@@H]2[C@H](NC(=O)[C@H](N)c3ccccc3)C(=O)N2[C@H]1C(=O)O,Potency,MKL-1,inactive
same,Potency,MKL-2,inactive
same,Potency,UISO,inactive
same,Potency,WaGa,inactive
same,Potency,C33A,inactive
same,Potency,CASKI,inactive
same,Potency,Es-2,inactive
same,Potency,HeLa,inactive
same,Potency,Hek293T,inactive
same,Potency,JEG-3,inactive
same,Potency,OV90,inactive
same,Potency,PA-1,inactive
same,Potency,SKOV3,inactive
same,Potency,Tov-21-G,inactive
same,Potency,Tov112D,inactive
same,"activity, negative = cell killing",[1]; [3],-7.71%
same,"activity, negative = cell killing",[1]; [4],10.7%
same,"activity, negative = cell killing",[1]; [5],12.5%
same,Potency,astro,inactive
O=[N+]([O-])c1ccc(CNc2nc(NCc3cccc(C(F)(F)F)c3)nc3nc[nH]c23)cc1,outcome,NIH3T3,inactive
same,Potency,C33A,inactive
same,Potency,CASKI,inactive
same,Potency,Es-2,inactive
same,Potency,HeLa,inactive
same,Potency,Hek293T,inactive
same,Potency,JEG-3,inactive
same,Potency,PA-1,inactive
same,Potency,SKOV3,inactive
same,Potency,Tov-21-G,inactive
same,Potency,Tov112D,inactive
CC1(C)[C@@H](O[C@H]2O[C@H](C(=O)O)[C@@H](O)[C@H](O)[C@H]2O[C@@H]2O[C@H](C(=O)O)[C@@H](O)[C@H](O)[C@H]2O)CC[C@]2(C)[C@H]3C(=O)C=C4[C@@H]5C[C@@](C)(C(=O)O)CC[C@]5(C)CC[C@@]4(C)[C@]3(C)CC[C@@H]12,Potency,C33A,inactive
same,Potency,CAOV3,inactive
same,Potency,CASKI,inactive
same,Potency,Es-2,inactive
same,Potency,HeLa,inactive
same,Potency,Hek293T,inactive
same,Potency,JEG-3,inactive
same,Potency,OV90,inactive
same,Potency,PA-1,inactive
same,Potency,Tov-21-G,inactive
same,Potency,Tov112D,inactive
same,"activity, negative = cell killing",[1]; [3],-9.84%
same,"activity, negative = cell killing",[1]; [4],5.57%
same,"activity, negative = cell killing","[1]; at 46 µM (top of the series), tumour line A",-2.05%
same,"activity, negative = cell killing",[1]; [5],21.2%
same,Potency,astro,inactive

# From PubChem BioAssay (NCATS)
